AmpC no deterg – qHTS Inhibitors of AmpC Beta-Lactamase (assay without detergent). P00811. AmpC nitrocefin hydrolysis, absorbance 480 nm, 0.0001% Triton. Potency, µM (top dose mostly 57.1 µM), hits mostly inhibitors. 330,000 tested, 0.52% active. AID 485341, 2010; also: nearly all actives have a fitted effect of over 20% in size
Target sequence (P00811 whole entry, looked up): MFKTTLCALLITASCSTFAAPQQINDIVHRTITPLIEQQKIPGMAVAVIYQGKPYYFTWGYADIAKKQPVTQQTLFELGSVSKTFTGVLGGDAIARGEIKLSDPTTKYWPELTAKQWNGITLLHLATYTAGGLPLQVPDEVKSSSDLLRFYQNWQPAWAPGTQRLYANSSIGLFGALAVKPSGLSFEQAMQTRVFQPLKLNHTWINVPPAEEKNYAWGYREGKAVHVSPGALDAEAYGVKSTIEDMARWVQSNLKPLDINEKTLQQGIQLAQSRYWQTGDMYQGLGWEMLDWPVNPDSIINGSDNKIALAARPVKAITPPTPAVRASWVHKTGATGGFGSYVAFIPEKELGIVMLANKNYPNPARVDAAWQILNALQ
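AmpC (5.3 nM in the dispensed reagent) in 20 mM phosphate pH 7.0 with 0.01% (detergent screen) or 0.0001% Triton X-100 was preincubated with compounds for 15 min at room temperature. Nitrocefin was then added from an 800 uM solution, and hydrolysis was followed at 480 nm.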
AmpC detergent – qHTS Inhibitors of AmpC Beta-Lactamase (assay with detergent); P00811; AmpC hydrolysis of nitrocefin, absorbance 480 nm, 0.01% Triton; Potency, µM (series often up to 114 µM), hits mostly inhibitors; 370,000 tested, 0.041% active; AID 485294, 2010; also: nearly all actives have a fitted effect of over 25% in size
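20 mM phosphate pH 7.0 + 0.01% (detergent screen) or 0.0001% Triton X-100; 5.3 nM AmpC reagent; cpd preinc 15 min RT; nitrocefin (800 uM stock) to start; A480 q20 s × 4 min; Activity was normalised to no-enzyme and no-compound control wells.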
RE007 growth inh – qHTS Assay for Inhibitors of the HIV-1 protein Vpr | Potency, µM (titrated, usually from 92.2 µM), hits mostly inhibitors | S. pombe RE007 Vpr strain, BacTiter-Glo ATP luminescence, 24 h | 360,000 tested, 0.21% active; active = well fitted falling curve with a large enough effect; inconclusive = small, poorly fitted or top-dose-only effect; inactive = no such curve, though single readings can be large or run the other way; also: nearly all actives have a fitted effect of over 50% in size
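Fission yeast strain RE007, carrying one chromosomally integrated HIV-1 vpr copy, was seeded at OD 0.01 in PMG+AL medium with 23 nL pinned compound. After 24 h at 30 °C and 99% humidity, viability was read by BacTiter-Glo luminescence.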
Sm TGR inh – qHTS Assay for the Inhibitors of Schistosoma Mansoni Peroxiredoxins; 360,000 tested, 3% active; Schistosoma mansoni thioredoxin glutathione reductase (TGR), Q962Y6; Potency, µM (series often up to 114 µM), hits mostly inhibitors; purified TGR, DTNB reduction, TNB absorbance 405 nm; AID 485364, 2010; also: nearly all actives have a fitted effect of over 60% in size
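Kinetic colorimetric format: TGR-catalysed, NADPH-driven DTNB reduction monitored via TNB absorbance. Enzyme dispensed at 20 nM; compound exposure 15 min at room temperature before reaction start.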
AMA1 RON2 block – qHTS for Inhibitors of AMA1-RON; Towards Development of Antimalarial Drug Lead: Primary Screen; AlphaScreen AMA1-biotinylated RON2 peptide binding; AID 720542, 2013; Potency, µM (top dose mostly 58.2 µM), most hits filed as inhibitors; 360,000 tested, 0.2% active; Plasmodium falciparum AMA1 (3D7) - RON2 peptide interaction; also: nearly all actives have a fitted effect of over 45% in size
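AMA1 (3D7) with his tag at 25 nM final met compounds first, then biotinylated RON2 peptide at 25 nM; detection used donor plus acceptor beads, 10 µg/mL apiece, read by AlphaScreen after 30 min at room temperature.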
Numbers stand for hits; 0 = inactive; ? = inconclusive; - = no result given. Sampled rows, rich in hits. Any-hit rate of the full collection: about 3.2%. Unless noted, calls follow the shape of the dose curve; as a rule, active = well fitted curve in the direction sought with a large enough effect; inconclusive = small, poorly fitted or top-dose-only effect, or another doubt; inactive = no such curve, though single readings can be large; an effect the other way counts as inactive or inconclusive.

SMILES	AmpC no deterg	AmpC detergent	RE007 growth inh	Sm TGR inh	AMA1 RON2 block
N#CC(C#N)=C1C=CC=CN1/C(=C\c1ccco1)C(=O)c1ccc(Cl)cc1	0	0	0	1.4µM	0
O=C1CC(Sc2nnnn2-c2ccccc2)C(=O)N1c1cccc(Cl)c1 (stereo unspecified)	?	0	7.08µM	2.82µM	0
CC1CCCCN1C(=O)CCc1nnc(Cc2c[nH]c3ccccc23)o1 (stereo unspecified)	0	0	0	35.5µM	0
COC(=O)c1cccc(NC(=O)c2nsc3ccccc23)c1	-	0	-	0	-
O=C(c1ccc(S(=O)(=O)Cc2ccccc2F)c([N+](=O)[O-])c1)N1CCCC1	0	0	0	10µM	0
O=Cc1coc2c(ccc3ccccc32)c1=O	0	0	-	28µM	-
CCCCOc1ccc(C(C)NC(=O)c2cccc(Nc3nc4ccccc4n4nnnc34)c2)cc1 (stereo unspecified)	-	0	-	0	-
Cc1cccc(N2CCN(C(=O)C3CCN(C(=O)c4cc5sccc5n4C)CC3)CC2C)c1 (stereo unspecified)	-	0	-	0	-
CC(C)Nc1ccc(Nc2ccnc3cc4ccccc4cc23)cc1	0	0	0	0	7.9µM
Cc1noc(C)c1S(=O)(=O)N1CCN(Cc2ccc3c(c2)OCO3)CC1	7.08µM	0	0	0	0
COc1ccc(CNC(=O)Cc2ccc(NC(=O)N3CCSc4ncccc43)cc2)cc1OC	-	0	-	0	-
CCN1CCN(CC(=O)c2cc(Cl)ccc2Cl)CC1	0	0	0	18µM	0
O=C(O)CN1C(=O)c2cccc3c(Br)ccc1c23	0	0	0	0	0
CCOc1ccc(-c2c(C)nn3c(C)c(C(=O)NCc4cccc(OC)c4)cnc23)cc1OCC	-	0	-	0	-
CC1=C(C(=O)OCc2ccccc2)N2C(=O)[C@@H](NC(=O)COc3ccccc3)[C@H]2SC1	0	?	0	0	0
COCCNC(=S)Nc1ccc2nc(N3CCCC3)cc(C)c2c1	10µM	0	0	45µM	0
COc1ccc2oc(=O)cc(CN3CCN(c4ccc(F)cc4)CC3)c2c1	-	0	-	0	-
Cc1ccsc1/C=N/NC(=S)NCCc1ccccc1	18µM	0	0	0	0
CC1(C)CC(=O)N(c2cccc(C(F)(F)F)c2)C(=O)C1	0	0	0	0	0
Cc1ccc2[nH]cc(C(c3ccccc3)c3cccs3)c2c1 (stereo unspecified)	-	0	-	0	-
Cc1ccc(S(=O)(=O)C(CNC(=O)c2ccc(C(F)(F)F)cc2)c2ccco2)cc1 (stereo unspecified)	-	0	-	?	-
CCc1ccccc1S(=O)(=O)Cc1ccc(C(=O)NCCc2ccc(Cl)cc2)o1	-	0	-	0	-
CN(C)CCN(Cc1ccccc1)S(=O)(=O)c1ccc(-c2cc(C(F)(F)F)on2)s1	-	0	-	0	-
COCCOC(=O)c1cc(C(=O)c2cc(Cl)ccc2O)coc1=N	0	0	0	0	0
COC(=O)c1c(N2C(=O)[C@H]3[C@@H](C2=O)[C@]2(C(=O)Nc4c(C)cc(C)cc42)N2CCC[C@@H]32)sc(C)c1C	0	0	0	0	0
SMILES	AmpC no deterg	AmpC detergent	RE007 growth inh	Sm TGR inh	AMA1 RON2 block
COC/C=C/C1=CC2=CC(=O)C(C)(OC(=O)C3CCCC3)C(=O)C2=CO1 (stereo unspecified)	0	0	0	3.5µM	?
CC(C)=C1C2CCC1C1C(=O)N(c3ccc4c(c3)OCO4)C(=O)C21 (stereo unspecified)	0	0	-	0	0
COc1ccc(CNC(=O)CN2C(=O)COc3ccc(S(=O)(=O)N4CCCCCC4)cc32)cc1	-	0	-	0	-
O=C(CN1C(=O)COc2ccccc21)N1CCCC1	0	?	0	0	0
COc1ccc2nc(Nc3sc4c(c3C(N)=O)CCCC4)sc2c1	0	?	?	13µM	0
CN(C)/N=C/c1cc([N+](=O)[O-])ccc1O	0	0	0	0	0
COc1ccc(CNC(=O)C(=O)NCC(c2ccco2)S(=O)(=O)c2ccc(Cl)cc2)cc1 (stereo unspecified)	-	0	-	11µM	-
CCn1c(C(=O)NCc2ccccc2Br)cc2oc3ccccc3c21	-	0	-	0	-
O=C(c1ccc(Cl)cc1)C(CN1CCCC1)c1ccccc1 (stereo unspecified)	0	0	?	28µM	0
Cc1cccc(C2c3[nH]c4ccccc4c3CCN2Cc2cccn2-c2ncccn2)c1 (stereo unspecified)	0	0	0	-	0
Oc1c(Cl)cc(Cl)cc1C(C#Cc1ccccc1)N1CCOCC1 (stereo unspecified)	0.32µM	0	0	0	0
Cc1ccc(NNC(=O)c2cc(C(C)(C)C)nn2Cc2ccccc2)cc1	0	0	0	44.7µM	?
COCCNC(=S)Nc1ccc2nc(N3CCOCC3)cc(C)c2c1	0	?	0	45µM	0
COC(=O)CNC(c1ccccc1)c1cc(Br)ccc1NC(=O)CCN1CCOCC1 (stereo unspecified)	0	0	0	8.9µM	0
Cc1cc(C)c(C#N)c(Sc2nnnn2-c2ccccc2)n1	0.56µM	?	0	0	0
Cc1ccc(S(=O)(=O)N/N=C/c2cc([N+](=O)[O-])ccc2O)cc1[N+](=O)[O-]	0	?	0	28.2µM	0
CCC(C(=O)Nc1nnc(-c2ccco2)s1)c1ccccc1 (stereo unspecified)	0	?	0	31.6µM	0
O=C(Nc1ccccc1C(=O)N/N=C/c1ccco1)c1ccc(F)cc1	0	0	22µM	0	0
O=C1C(=Cc2ccc(Br)o2)C(=O)c2ccccc21	0	?	0	11µM	0
CCCNC(=O)CS(=O)Cc1nc(-c2ccc(OC)cc2)oc1C (stereo unspecified)	0	?	0	50µM	0
CC[C@]1(c2ccccc2C)ON(c2ccccc2C(F)(F)F)C1=O	0	0	0	56µM	0
COc1cc(/C=N/N2C(=O)CSC2=S)cc(Br)c1O	0	0	?	12.6µM	0
Cc1ccccc1Nc1cc2ccccc2c(=O)[nH]1	0	?	0	3.2µM	0
O=C1OCC2=C1C(c1cccc(Cl)c1)CC(=O)N2c1ccc(C(F)(F)F)cc1 (stereo unspecified)	-	0	-	0	-
Cc1cc(C(=O)NNC(=S)NCc2ccco2)n(C)n1	0	0	0	22µM	0
SMILES	AmpC no deterg	AmpC detergent	RE007 growth inh	Sm TGR inh	AMA1 RON2 block
[O-][n+]1c2c(c3c4non(O)c4ccc31)CCCC2	10µM	0	0	0	0
COc1cc(C2Nc3cccc4cccc(c34)N2)cc(OC)c1O	32µM	0	0	?	0
O=C(CCN1C(=O)C2C3C=CC(C4CC34)C2C1=O)Oc1cccc2cccnc12 (stereo unspecified)	0	?	14.1µM	0	0
CCOc1ccccc1NC(=O)c1nnn(CC(=O)Nc2ccc(OC)c(OC)c2)c1N	-	0	-	0	-
O=C1/C(=C/N(C(=O)c2ccco2)c2ccc(Cl)cc2)Sc2ccccc21	0	0	?	40µM	0
CCN(CC)C(=O)Cn1c(SCC(=O)Nc2ccc(F)cc2)nc2ccccc21	-	0	-	0	-
